# From the supplement of paper PMC11417369
# ± gives the standard deviation of the averaged measurements. Over roughly 25,000 sequences, “ln(normalized median fluorescence intensity)” has its median near 8.6; the highest 2% begin near 10. For the sample, the highest values were picked, then their nearest neighbours and some sequences at random.
# Tested on: PfAP2-EXP AP2 domain (GST-tagged)
# Assay: gcPBM binding intensity (ln(normalized median fluorescence intensity)); higher = stronger DNA binding
# How it was run: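 After 1 h on an Agilent 4 × 180k array of primer-extended double-stranded 36-bp intergenic genomic probes and negative controls, bound GST-tagged P. falciparum DNA-binding domains were detected with Alexa488 anti-GST antibody and scanned at 488 nm. The domains had been expressed in E. coli, and binding took place in 1× PBS with 1% milk, 0.2 mg/ml BSA, 0.5% salmon testes DNA and 0.03% Triton X-100. Binding intensity is the highest Masliner-normalised natural-log median intensity across replicate spots of either probe orientation.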
row,Sequence,gcPBM binding intensity (ln)
1,TCATAAAAAGGAATCTTTAAGATATTTTATAAGCTC [XGTACX_negctrl_site18],8.06 ± 0.5
2,GTGTACAGACACAAAATATATACATATATATATATA [CACACA_negctrl_site1796],9.87 ± 0.54
3,AACAGACAGAAACACACACACATATATATATATATA [CACACA_site3394],10 ± 0.41
4,ATATATATATATATATGGTAAAGTAAAAGGAAATAC [XGTACX_negctrl_site45],10.3 ± 0.3
5,TTTTATCGTTTTTTTTTTTTTTTTTTTTTTTTTTTT [CACACA_negctrl_site1309],9.06 ± 0.092
6,CATGTGCATATTAAATGTACATATATACATATATAC [XGTACX_site857],8.835 ± 0.064
7,TATATATATATATACACACACACACCCCAAAGCGTA [CACACA_site64],10.4 ± 0.15
8,CATATGTATTTATTCACACATATATATATATATATA [CACACA_site4207],10.2 ± 0.4
9,ATAAATTTTTTTTTTTTTTTTTTTTTTTTTTTTTTT [CACACA_negctrl_site508],9.19 ± 0.057
10,TATATATATATATATATATATATTTTTATTATATAT [XGTACX_negctrl_site89],10.2 ± 0.52
11,TGGTATATAAAACACACACACATATGTATTTATATA [CACACA_site4665],8.54 ± 0.38
12,ATATATATATATATATGTACATATATACATATATGT [XGTACX_site1521],10 ± 0.49
13,GGAATATATATACATACACACATATATATATATATA [CACACA_site1666],10.1 ± 0.33
14,AACAATTATTGTAATGCATGCACTGAATATAGAAAG [TGCATGCA_site889],10.3 ± 0.24
15,TTTATTCTCAAACACACACACATATATATATATATA [CACACA_site2895],10.2 ± 0.51
16,CCAAATTTATAAAGAACACACACATATATATATATA [CACACA_site7900],9.99 ± 0.4
17,AACATATATATAATATGTACATAATATATATAAATG [XGTACX_site1161],8.52 ± 0.3
18,TCAAAGCACCCATACACACACATATATATATATATA [CACACA_site4317],10.3 ± 0.19
19,TATATTGCCCTTCACACACACACATATATATATATA [CACACA_site2492],10.2 ± 0.28
20,TGGATTTTGTATTAATGTACATATATATATATATAT [XGTACX_site4442],10.2 ± 0.51
21,GGAAAAGGTATCCGTTCACACATAAATGGATACCAT [CACACA_site5072],8.31 ± 0.4
22,TAATTTTTTTTAATAACACACATATAAATATAAATA [CACACA_site6521],8.17 ± 0.45
23,ATATTAAACAAACACACACACATATATATATATATA [CACACA_site3383],10.2 ± 0.26

row,Sequence,gcPBM binding intensity (ln)
1,TTTTGCTTTTTTTTTCTTTTTTGTTTTATATATATT [CACACA_negctrl_site103],8.51 ± 0.53
2,TATAAATGATTAATTTGTACATATTTTACTTAATTG [XGTACX_site5271],8.18 ± 0.37
3,AAAATTAAATTATAAGCACACACATATATATATATA [CACACA_site9105],10.2 ± 0.52
4,TGGTTTCAATAATTAATAAAATATATTATTGTGAAA [CACACA_negctrl_site442],7.95 ± 0.41
5,ATGTTCTTTAAAACCACACACCCCCCAACCCCCCTC [CACACA_site2373],10.6 ± 0.13
6,AATAAATAAAGAAGTACACACATATATATATATATA [CACACA_site4314],10.1 ± 0.41
7,CGCATAAAGACAAGAACACACATATAGATTGTAGTA [CACACA_site3693],8.27 ± 0.49
8,CTGAAGAAACTACAACGTACAAAATATGTATATATT [XGTACX_site3779],8.55 ± 0.4
9,TTATATTTATAAAGGTGTACCTTAAAATGATTTTAC [XGTACX_site3774],8.19 ± 0.25
10,TGAATTTACAAAATCATGCACTTAATTACAGAATAA,8.38 ± 0.26
11,TTAACCTTTATATAATACGTATCATCCTCATATATA [CACACA_negctrl_site86],8.95 ± 0.61
12,ATATATATATATATATGTACATATACACATGTGTGC [XGTACX_site168],10.1 ± 0.33
13,TTTGAGATGTGGTGTACACAAAATTAGGTACACATC [CACACA_site5773],8.92 ± 0.33
14,TACCATTATTTTAAGTGTACATACTAATTTATATAT [XGTACX_site6548],8.61 ± 0.28
15,ATATATATATGTTACTGTACTAATTTATATGTTAAT [XGTACX_site3341],9.665 ± 0.064
16,GGTATATATTTATAATGTACATATTCATATATATAA [XGTACX_site3291],8.45 ± 0.39
17,TATTTTATATTTCATTTGTTATTTTTCTTGGTTCTA [CACACA_negctrl_site33],8.63 ± 0.57
18,AATATTTTAAATATTGCATGCAATGAAAAATGTAAA [TGCATGCA_site139],10.2 ± 0.31
19,ACATTCACAAAATTTTGTACACATATATATATATAT [XGTACX_site3518],10 ± 0.26
20,ATATATATATAATTATATAAAATATATCATATGTTA [XGTACX_negctrl_site47],9.37 ± 0.14
21,TTATACTAAATGAACACACACACATATATATATATA [CACACA_site99],10 ± 0.5
22,TATGTATATATATATATATATATATATATATATATA [TGCATGCA_negctrl_site491],10.1 ± 0.66
23,AACTATAATTAAAGGATGCACTTGAAGGCATTTCAA [GTGCAC_site9689],8.34 ± 0.35

row,Sequence,gcPBM binding intensity (ln)
1,ATTTGTATATATTAATGTACACACATGCGTATGTTC [XGTACX_site7579],8.73 ± 0.41
2,TATATATCTATATATTGTACATATGTTTGTATGTGT [XGTACX_site7420],8.54 ± 0.29
3,AATATACAAAATATCACACATATAAAATAATATATA [CACACA_site6067],8.27 ± 0.5
4,ATACTTTTATTTTTGGTGCATATATCATGTAGACGT,9.025 ± 0.035
5,TATATATAAACATAATGTACATATAATAAGTAATAT [XGTACX_site497],8.89 ± 0.45
6,TATACATTATTATTATGTACTTAAATATATATTATA [XGTACX_site5173],8.35 ± 0.34
7,AAATATATTATAAATTGTACGTTTATATATATTATT [XGTACX_site5110],8.29 ± 0.37
8,AATAAAATACAAAAATGTACAAATATAATATACATA [XGTACX_site279],8.34 ± 0.28
9,ATGTGTATATATTATTGTACATATATATATATATAT [XGTACX_site4627],10.3 ± 0.2
10,TATATAATTGTCTTCACACACACATATATATATATA [CACACA_site2744],10 ± 0.3
11,ATATATATATATGTATGTACATATTTTTTTTAACAC [XGTACX_site8475],9.93 ± 0.4
12,AAAAAATGGATGATCACACACTTCATAAAAATTGCA [CACACA_site5256],8.46 ± 0.49
13,CAAGAAACAGTGATACGTACACATATATATATATAT [XGTACX_site3229],10.2 ± 0.32
14,TATTTGTTGTGAGTCACACATATATATATATATATA [CACACA_site4240],10.3 ± 0.42
15,TATCATTTATATATGTGTACTTATTTATTTATTTAT [XGTACX_site7961],8.82 ± 0.45
16,AGTATAGATGTATACACACACCAAACGTTAAAAAAA [CACACA_site7443],8.71 ± 0.53
17,ATATACAGAAAAAATTAAAATAAATATGCAAAACAA [CACACA_negctrl_site704],8.86 ± 0.32
18,TTTTTTTTTTTTAATACACACATATATATATTTATT [CACACA_site3994],8.38 ± 0.42
19,TTTTAAACAGGACACACACACATATATATATATATA [CACACA_site4664],10.1 ± 0.42
20,CCACACTTAAAATACACACACACCAAAAAAAAAAAA [CACACA_site2709],8.43 ± 0.37
21,TATATTAAATATTACACACATACATTTAGTGTCAAA [CACACA_site1990],8.35 ± 0.37
22,TGAATAAATCAAAGCACACATACACCCACATATATA [CACACA_site286],8.78 ± 0.49
23,ATGTGTGTATACATCAATTATATATATATTATGTAT [GTGCAC_negctrl_site720],8.6 ± 0.33

row,Sequence,gcPBM binding intensity (ln)
1,TGTTGTAAATATGTTTGTACATAAATATATTATTTA [XGTACX_site5442],8.38 ± 0.35
2,CATGTATTTTATATTACACACTAATATTATAGATAT [CACACA_site6819],8.27 ± 0.28
3,AAAAAAATCACATAATATACTTTATTTTATTTTGTA [GTGCAC_negctrl_site562],7.89 ± 0.33
4,AAATTTGAAGAATATTGTACGCATAATAATTAAATA [XGTACX_site4300],8.82 ± 0.41
5,GATATTACGTGTTTGGTATTTTTTGATGTTAATAGG [CACACA_negctrl_site105],8.8 ± 0.52
6,ATATATATATATAGTTGTACTTAATTTTATATGTTA [XGTACX_site5256],10.2 ± 0.15
7,TTCTTTGTTTTTTTTTTTTTTTTAAAAGATAATATT [XGTACX_negctrl_site381],8.43 ± 0.25
8,ATATATATATATATATGTACATATGTTTGTTTCCGC [XGTACX_site5167],10.3 ± 0.21
9,ATAAATATATATATCACACATATATAATTATATATA [CACACA_site4787],8.46 ± 0.3
10,ACAAATAAATATATATGTACATATATTTTTTTATTT [XGTACX_site2989],8.56 ± 0.37
11,ACAATAAAATATGGCACACATATATATATATATTTA [CACACA_site3],8.43 ± 0.34
12,TATATATAGAAACACACACACATATATATATATATT [CACACA_site4115],8.7 ± 0.37
13,TGCATTTTCCTATTTGCATGCAATTAAAATATAGAA [TGCATGCA_site862],10.2 ± 0.24
14,ATGATTTGTCTGAAATGTACATATATATATATATAT [XGTACX_site5247],10.3 ± 0.47
15,AAAACAAAATAGGGAACACACACATGTCAATATATA [CACACA_site8834],8.88 ± 0.41
16,TTTTAAAATATATTTGTATATATATATATATATATA [XGTACX_negctrl_site536],10.4 ± 0.35
17,AGGTAGTTCTGTATCACACACATATAAATATAAATA [CACACA_site7110],8.48 ± 0.4
18,ACGGAAAAAGAAAAGGTGCATATGGACACAATATAT,9.35 ± 0.17
19,ACAAAAAAATAAAATATATATATATATATAATATAT [CACACA_negctrl_site805],8.58 ± 0.16
20,CATACATACATACATACACACATACAGATATATATA [CACACA_site4890],9.15 ± 0.32
21,TCCCATAATATTAGTAGTACTATTAATATTTTCAGG [XGTACX_site4925],8.33 ± 0.42
22,ATGGAAATAAAAAAAAAAAAAAAAAAAAATATATAT [GTGCAC_negctrl_site67],8.36 ± 0.33
